# High-throughput results (PubChem)
# EWS-Fli inh = EWS/Fli-driven NR0B1 reporter inhibitors, primary screen, A673 cells, NR0B1 luciferase, luminescence, MLPCN library; viability-normalised; inhibition, % at 12.6 µM; actives 0.67% (n = 350,000); AID 651661, 2012;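 active = mean inhibition of at least 50% after viability correction, with every replicate also passing that limit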;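 also: firefly luciferase signal divided by Alamar Blue viability fluorescence both relative to DMSO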
# Wnt act = Wnt/beta-catenin pathway activators, primary screen, cell-based, plate reader, single point; actives 1.2% (n = 300,000); activation, % at 9.35 µM; Wnt/beta-catenin reporter cell assay, activator; AID 743398, 2014; in the data active = activation above about 30%, passing the limit was not always enough;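 also: 0% = neutral control wells and 100% = positive control wells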
# MITF act = activators of MITF-driven TRPM1 promoter reporter, primary screen, cell-based, SK-MEL-5, luciferase, single point; activation, % at 12.5 µM; actives 0.75% (n = 300,000); SK-MEL-5 TRPM1-promoter luciferase, 24 h; % of positive control, neutral wells = 0; AID 588334, 2011;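 active = mean activation of at least 80% with every replicate also reaching 80%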;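 also: 0% = neutral control wells and 100% = parthenolide positive control wells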
# TRPM1 prom inh = inhibitors of MITF-dependent TRPM1 promoter reporter, primary screen, cell-based, SK-MEL-5, single point, luciferase; AID 488899, 2010; actives 0.83% (n = 330,000); SK-MEL-5 TRPM1 promoter luciferase, 24 h; inhibition, % at 12.5 µM;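 active = mean inhibition across replicates of 60% or more, whatever share of single replicates reaches that level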
# PAX8 reporter = inhibitors of PAX8-driven TPO luciferase reporter, primary screen, RMG-I cells, single concentration | SteadyGlo, 24 h | actives 1.2% (n = 360,000) | inhibition, % at 12.6 µM;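 active = mean replicate inhibition at least 60% with every replicate also reaching 60%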;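 also: luciferase light reporting Pax8 driven TPO promoter activity; plate controls were median of neutral control wells for no effect and mitoxantrone controls for full effect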
# esBAF inh = Bmi1 luciferase reporter increase in mESCs, primary screen, esBAF inhibitor project, mouse ES cells, Bmi1 luciferase knock-in, single point. 24 h; 100% = twice the neutral-well signal. reporter increase, % at 12.5 µM. actives 2% (n = 350,000). AID 602393, 2012; in the data active = activation above about 40%;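 also: 0% = median of the plate's neutral control wells and 100% = double that signal; a rise in the Bmi1 reporter signal indicates esBAF inhibition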
# Starred values were filed as active, the others as inactive; ? = inconclusive; . = no result given. In the library only some 4% were active in any assay of this set; here they are far more common.
SMILES,EWS-Fli inh,Wnt act,MITF act,TRPM1 prom inh,PAX8 reporter,esBAF inh
COc1ccccc1-c1ccc(C2[C@@H]3CN(S(=O)(=O)c4ccccc4)C[C@H]2N3)cc1 (some centres undefined),53*,.,.,.,-2,.
O=C(C[C@@H]1CC[C@H](NC(=O)c2cccnc2)[C@H](CO)O1)NCc1ccncn1,6,.,.,.,4,-8
COc1ccccc1Cc1c(C(C)(C)C)nc2c3ccccc3ccn12,8,0,.,.,65*,-6
COc1ccc(/C(N)=N/OC(=O)COc2ccccc2Cl)cc1,-12,0,60,-66,-106,49*
Cc1ccc(C(=O)NCCn2cc(SCC(=O)Nc3cc(C)on3)c3ccccc32)cc1,-23,-11,.,.,-92,58*
COc1ccc(/C=N/NC(=O)c2cccnc2)c2ccccc12,-4,-1,-7,1,-7,16
CCC(=O)N1CC[C@@H]2[C@H](CO)Nc3ccc(-c4ccccc4)cc3[C@@H]21,-16,.,.,.,-5,-4
COc1cc2c3nnc(-c4ccc(F)cc4)c-3cn(Cc3ccc(F)cc3)c2cc1OC,35,-7,-71,73*,26,12
Cc1cc(C)n2nc(-c3ccc(Br)cc3)cc2n1,-120,45*,.,-28,-168,35
C[C@H]1CN([C@@H](C)CO)C(=O)Cc2cc(NS(=O)(=O)c3ccccc3)ccc2O[C@H]1CN(C)C(=O)Nc1cccc2ccccc12,-8,.,.,.,-21,0
Clc1ccc(CSc2ccc(-c3ccccn3)nn2)cc1,-52,27,10,-8,-23,32
Cc1cccc(S(=O)(=O)N(C)C[C@@H]2OCc3ccccc3-c3c(n(C)c4ccccc34)C(=O)N([C@H](C)CO)C[C@@H]2C)c1,5,.,.,.,.,5
CCSc1nc2ccccc2n1C(=O)/C=C\c1ccc(OC)c(OC)c1,.,29,-69,69*,70*,21
COc1ccc(C(=O)/C(=C\c2ccco2)N2C=CC=CC2=C(C#N)C#N)cc1,.,-9,-96,96*,.,2
CN(C)C(=O)c1ccc(-c2n[nH]c(=O)c3ccccc23)cc1,-14,-2,5,-8,-7,.
N=c1oc2ccc(Cl)cc2cc1C(=O)Nc1ccc(F)cc1,-127,36*,36,-29,9,7
O=C(N/N=C/C(Cl)=C\c1ccccc1)c1ccco1,-87,57*,.,-45,-155,.
CCCC(=O)Nc1ccc2c(c1)c1ccccc1n2CC,-13,-1,-6,10,-3,.
C[C@H]1CN([C@@H](C)CO)C(=O)Cc2cc(NC(=O)CCC(F)(F)F)ccc2O[C@H]1CN(C)CC1CCCCC1,-6,.,.,.,.,-4
Cc1ccc(OC(=O)COc2ccccc2)c(-n2nc3ccccc3n2)c1,.,55*,37,-38,-228,.
O=C(CCc1nnc(C2CCCCC2)o1)N1CCN(c2ccccc2F)CC1,-89,33*,74,-79,-192,.
C[C@@H]1CN([C@@H](C)CO)C(=O)c2cc(Br)cnc2O[C@@H]1CN(C)C(=O)C1CC1,-1,.,.,.,.,-8
CCNC(=O)[C@@H]1[C@@H](CO)[C@@H]2Cn3c(ccc(-c4ccccc4)c3=O)[C@H]1N2Cc1cccnc1,4,.,.,.,.,-4
Cc1ccc(-c2oc3ccccc3c(=O)c2O)cc1,-12,23,35,-35,-92,48*
CCC(NC(=O)c1cc(COc2cc(C)c(Cl)c(C)c2)on1)c1ccncc1 (centres undefined),-3,-1,4,-1,1,1
SMILES,EWS-Fli inh,Wnt act,MITF act,TRPM1 prom inh,PAX8 reporter,esBAF inh
CN(C)S(=O)(=O)c1cc(NC(=O)[C@H](Cc2ccccc2)N2C(=O)c3ccccc3C2=O)ccc1Cl,.,31*,-5,6,-5,.
CC(=O)N1[C@H](CO)[C@@H](c2ccccc2)C12CN(C(=O)c1ccccn1)C2,-13,.,.,.,-21,.
Cn1c(-c2nnn(-c3ccc(F)cc3)n2)cc2ccccc21,-17,?,.,.,-172,.
O=C(OCc1ccccc1)c1cccc(-c2nnn(Cc3ccccc3)n2)c1,.,45*,23,-19,-130,39
CCC(=O)N1[C@@H]2c3ccc(/C=C/c4ccccc4)c(=O)n3C[C@@H]2[C@@H](CO)[C@@H]1C(=O)OC,1,.,.,.,-14,4
Cc1noc(C)c1S(=O)(=O)Nc1ccc2c(c1)C(=O)N([C@H](C)CO)C[C@H](C)[C@@H](CN(C)C(=O)c1ccccc1)OCCCC[C@H](C)O2,-5,.,.,.,-6,2
CCCCN1C(=N)N([C@@H](C)CN2CCC[C@H]2CN2C(N)=NC[C@@H]2Cc2ccccc2)C[C@H]1Cc1ccccc1,-4,3,.,.,49,-4
CCS(=O)(=O)N1Cc2ccccc2CC1C(=O)Nc1nnc(SCc2c(Cl)cccc2Cl)s1 (centres undefined),1,-1,-3,1,113*,.
Cc1cc(C)c(NS(=O)(=O)c2cccc3cccnc23)c(C)c1,-36,.,-3,2,22,-7
C[C@H](NC(=O)C[C@@H]1C[C@@H]2c3cc(NC(=O)C4CCOCC4)ccc3O[C@@H]2[C@@H](CO)O1)c1ccccc1,5,.,.,.,2,2
CCOc1ccc(-c2nnc(SCC(=O)N3CCNC3=O)o2)cc1,-17,45*,33,-34,-132,-42
COc1ccc2c3c(n(C)c2c1)[C@H](CO)N(C(=O)CN(C)C)CC31CCN(C(=O)CN(C)C)CC1,-5,.,.,.,.,.
CC(C)C#Cc1ccc2c(c1)O[C@@H](CN(C)C(=O)Cc1ccccn1)[C@H](C)CN([C@@H](C)CO)S2(=O)=O,10,.,.,.,.,7
c1ccc(Nc2ncnc3c2oc2ccccc23)cc1,.,29,11,-10,-200,88*
C[C@@H]1CN([C@@H](C)CO)C(=O)c2cc(NC(=O)Cn3cnnn3)ccc2O[C@H]1CN(C)Cc1ccc(C(=O)O)cc1,-2,.,.,.,.,-2
C[C@H](CO)N1C[C@H](C)[C@H](CN(C)C(=O)Nc2cccc3ccccc23)OCCCC[C@H](C)Oc2ccc(NS(=O)(=O)c3cccs3)cc2C1=O,-4,.,.,.,7,-6
